About 7,500 (2.1%) of roughly 360,000 compounds were called active. About 8% were inconclusive and are not listed. This is one part of a sample in which actives are shown more often than they occur. Values without a mark were called inactive. Calls come from the whole dose curve; as a rule, active = well fitted cell-killing curve with a large enough effect; inconclusive = small, poorly fitted or top-dose-only effect, or effect the other way, or another doubt; inactive = no such curve, though single readings can be large or run the other way.
Assay: qHTS for induction of synthetic lethality in tumor cells producing 2HG: qHTS for the HT-1080-IDH1KD cell line;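 for activity, negative = toxicity: 0% = DMSO wells and -100% = cell-free medium wells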
Details: HT-1080 IDH1 knockdown viability, ATP luminescence, 48 h; series mostly up to 46.1 µM; activity, negative = toxicity: at the top concentration
Summary of the method: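 HT-1080-IDH1KD cells (IDH1 knocked down), 750/well in RPMI with 5% FBS, treated with compound 48 h at 37 degrees C. Viability by CellTiter-Glo luminescence, normalised to DMSO and no-cell wells; concentration-response curves classed.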
Potency is the fitted concentration of half-maximal effect.

| Compound | activity, negative = toxicity | Potency |
| --- | --- | --- |
| Cc1nc(-c2ccc(Cl)cc2)sc1C(=O)CBr | -1.12% |  |
| CC(C)(C)N1C(=O)c2c(C(=O)OCc3ccccc3)[nH]c(-c3ccccc3)c2C1=O | 17.4% |  |
| CCOC(=O)c1ccc(NC(=O)c2nc[nH]c2C(=O)NCc2ccccc2)cc1 | 9.29% |  |
| NC(=S)NN=Cc1ccc(OC(=O)COc2cc(Cl)c(Cl)cc2Cl)cn1 |  | 7.31 µM (active) |
| Cc1ccc(S(=O)(=O)/N=C2\C=C(NS(=O)(=O)c3ccc(C)cc3)C(=O)c3ccccc32)cc1 | -6.93% |  |
| Cn1cc(CN2CCC(C(O)CCc3ccccc3)CC2)c(-c2ccccc2F)n1 (centres undefined) | -16.8% |  |
| CCc1nc2c(OCC(N)=O)cccn2c1N(C)C(=O)c1ccc(OC)cc1 | 3.04% |  |
| CC1=C(C(=O)Nc2cccc(C(=O)NCC(C)c3ccccc3)c2)SCCO1 (centres undefined) | -0.161% |  |
| CCCc1nc2ccccc2n1C(C)C(=O)NC(C)(C)C (centres undefined) | 3.92% |  |
| COC(=O)[C@@]1(Cc2ccc(F)cc2)[C@H]2c3cc(C(=O)N4CCCC4)n(C[C@H](O)CO)c3C[C@H]2CN1C(=O)c1ccccc1 | 3.55% |  |
| Cc1[nH]c2ccccc2c1C(=O)C(=O)NCc1nnnn1-c1cccc(F)c1 | 0.987% |  |
| CCN(C(=O)Nc1cccc2ccccc12)c1ccccc1 | -4.17% |  |
| Nc1[nH]c(C(=O)c2ccccc2)c(-c2ccncc2)c1C(=O)NCc1cccc2ccccc12 | 4.84% |  |
| COc1ccc(/C=C(\NC(=O)c2ccc(OC)c(OC)c2)C(=O)NCCc2c[nH]c3ccccc23)cc1 | -12.4% |  |
| Cc1noc(C)c1C(=O)N1CCC1(C)C(=O)NS(=O)(=O)c1ccc(C#N)cc1 (centres undefined) | 21.7% |  |
| Cc1ccc(OCC(=O)OC(C)CN(C)Cc2ccccc2)cc1 (centres undefined) | -2.84% |  |
| COc1ccc(CCNC(=O)Cc2ccc(C)cc2)cc1OC | -3.7% |  |
| CCC(c1nc2ccccc2[nH]1)n1c(=O)c(-c2cccs2)nc2ccccc21 (centres undefined) | -15.1% |  |
| C[C@@H]1CN([C@@H](C)CO)S(=O)(=O)c2ccc(C#Cc3cccc(F)c3)cc2O[C@H]1CN(C)S(=O)(=O)c1cn(C)cn1 | -3.82% |  |
| Cc1c(CCO)c(=O)n(-c2ccccc2)n1S(=O)(=O)c1ccc(F)cc1 | -14.4% |  |
| COC(=O)c1ccc2nc(-c3ccc(Cl)cc3)c(Cc3cccc(F)c3)n2c1 | 9.38% |  |
| C=CCN(CC=C)S(=O)(=O)c1ccc(C(=O)Nc2nc3c(s2)CCc2ccccc2-3)cc1 |  | 14.6 µM (active) |
| CC(=O)Oc1ccc(Cn2c(C)c(C(=O)NCc3ccc(C#N)cc3)sc2=O)cc1 | -23% |  |
| CCc1ccccc1OCC(=O)Nc1nnc(C2CC2)s1 | 9.55% |  |
| COc1ccc(C(C)(NC(C)=O)c2nc(-c3ccc(S(C)(=O)=O)cc3)cs2)cc1 (centres undefined) | 8.14% |  |

| Compound | activity, negative = toxicity | Potency |
| --- | --- | --- |
| CCOC(=O)[C@]12CCCC=C1N(Cc1cccc3ccccc13)C(=O)[C@H](CC(=O)NCC13CC4CC(CC(C4)C1)C3)C2 |  | 23.1 µM (active) |
| COc1ccc(CCNC(=O)/C(C#N)=C2\N=C(NC(=O)c3cccs3)c3ccccc32)cc1 | -7.12% |  |
| O=c1[nH]c2cccnc2n(CCNc2ncc(C(F)(F)F)cc2Cl)c1=O | -16.6% |  |
| NC(=O)Cn1cc(/C=N\NS(=O)(=O)c2ccccc2)c2ccccc21 | -7.45% |  |
| O=C(N/N=C/c1ccc(Cl)cc1)c1nc2ccc([N+](=O)[O-])cc2c(=O)[nH]1 | 9.48% |  |
| Cc1ccc(S(=O)(=O)NN=C2CC(C)(C)CC(=O)C2(C)C)cc1 | 0.409% |  |
| C=CCNc1nc(N)c([N+](=O)[O-])c(NC2CCCCC2)n1 | -6.58% |  |
| O=C(O)C1=C(C(=O)O)C2CCC1C2 | 3.61% |  |
| O=C(COC(=O)CCc1c[nH]c2ccccc12)Nc1cccc(Cl)c1 | -0.919% |  |
| Cc1ccc(S(=O)(=O)N[C@H]2CCC[C@@H]2O)cc1 | 21.9% |  |
| COC(=O)c1ccc(-c2c(-c3ccccc3)ncc3cc(OC)c(OC)cc23)cc1 | 12.5% |  |
| CCOC(=O)/C=C/C(=O)OCC(=O)NC(c1ccccc1)c1ccccc1 |  | 20.6 µM (active) |
| COC(=O)c1ccc(CN2C(=O)C(Cc3ccccc3)ON=C2c2ncccc2C)o1 (centres undefined) | 17.4% |  |
| O=C(NCc1ccccc1)C(c1ccc(F)cc1)N1CCN(C(=O)C2CCCO2)CC1 (centres undefined) | 21.4% |  |
| COc1ccc(OC)c(NC(=O)C2(C)CCN2C(=O)Cc2ccccc2)c1 (centres undefined) | 13.4% |  |
| CC(C)NC(=O)c1ccc(Cl)cc1Cl | 8.03% |  |
| COc1ccc(-c2c(C#N)cnc(C)c2C)c(O)c1OC | 4.41% |  |
| CC1=C(C(=O)N(C(C)C)C(C)C)CC(CC(=O)NCC2CCCCC2)C(=O)N1Cc1ccccc1 (centres undefined) | -0.475% |  |
| Cc1nc2c(OCc3ccc(Cl)cc3Cl)cccn2c1N(C)CC1CC1 |  | 14.6 µM (active) |
| Cc1ccc(Nc2nc(-c3ccc(O)cc3O)cs2)nc1 |  | 1.84 µM (active) |
| COC(=O)c1cc(OC)ccc1-c1ccc(OC)cc1 | -0.423% [at 9.24 µM] |  |
| CCC(C)CN1C(=O)CN(S(C)(=O)=O)CC1(C)C(=O)Nc1ccc2c(c1)OCCO2 (centres undefined) | 21.2% |  |
| O=C(Nc1ccc2c(c1)OCCO2)C(C1CC1)N1CCC(Cc2ccccc2)CC1 (centres undefined) | -22% |  |
| CCCS(=O)(=O)NC(=O)C1(C)CCN(C(=O)c2sccc2C)C1 (centres undefined) | 6.6% |  |
| O=C(Nc1ccc(F)cc1)C(CCc1ccccc1)N1CCN(CC(=O)N2CCCC2)CC1 (centres undefined) | -0.549% |  |

| Compound | activity, negative = toxicity | Potency |
| --- | --- | --- |
| CCCNC(=O)C1(C)CCN(C(=O)c2ccc(F)cc2Cl)C1 (centres undefined) | 21.7% |  |
| Oc1c(C(c2ccccn2)N2CCOCC2)ccc2cccnc12 (centres undefined) |  | 0.251 µM (active) |
| COc1cccc(OCCOc2cccc(/C=N/n3cnnc3)c2)c1 | -5.79% |  |
| Cn1c(Nc2ccc(F)cc2)nc2cc(-c3ccsc3)sc2c1=O | -11.4% |  |
| CC1CCCC(C)N1C(=O)COC(=O)c1ccccc1C(=O)c1ccccc1 (centres undefined) | 0.369% |  |
| COc1cccc(-c2ccc3c(c2)N(Cc2ccccc2OC)C(=O)C(C)S3)c1 (centres undefined) | -4.09% |  |
| COc1cccc(C(NC(C)=O)c2nc(-c3cnc4ccccc4c3)cs2)c1 (centres undefined) | 3.84% |  |
| CS(=O)(=O)N1CCCCC1c1cc(C(=O)NCc2ccccc2)no1 (centres undefined) | 15.4% |  |
| S=C(Nc1ccc(Br)cc1Cl)NC1CCN(Cc2ccccc2)CC1 |  | 20.6 µM (active) |
| CC(=O)Nc1cc(-c2ccc(N3CCN(C)CC3)cc2)cn2c(-c3ccc(F)cc3)cnc12 |  | 23.1 µM (active) |
| COc1ccc(CCNC(=O)c2cnc(Cl)c(Cl)c2)cc1 | 3% |  |
| O=C(O)C1CCCN1c1nc(Cl)ccc1[N+](=O)[O-] (centres undefined) | -0.181% |  |
| Brc1ccc2nc(-c3ccccc3)c(Cc3ccccc3)n2c1 | 18.4% |  |
| C/C(COc1ccccc1)=N\NC(=O)c1nnn(-c2nonc2N)c1-c1ccc(C)cc1 | -8.96% |  |
| CCOC(=O)/C(C#N)=C/c1cn(CCC(=O)O)nc1-c1ccc(Br)cc1 | -2.79% |  |
| c1ccc(Cn2nnc3c(N4CCCCC4)ncnc32)cc1 | -5.29% |  |
| CCOC(=O)Cc1ncccc1C(=O)Nc1ccc(OC)cc1 | -0.0069% |  |
| O=C(NCc1ccc(F)cc1F)[C@@H]1CCCN1C(=O)[C@@H]1CCCN1C(=O)c1cccc(Cl)c1 | 8.01% |  |
| N#Cc1ccc(-c2ccc3nccn3c2)cc1 | 19.2% |  |
| CC1(C(=O)NS(=O)(=O)c2ccccc2Cl)CCN1C(=O)c1cccc(F)c1 (centres undefined) | 8.85% |  |
| Cc1cccc(CN2CCC(CNC(=O)Nc3ccc(F)c(Cl)c3)CC2)c1 |  | 14.6 µM (active) |
| Cc1ccnc(SC2CC(=O)N(c3ccccc3)C2=O)n1 (centres undefined) | -0.931% |  |
| O=C(NCc1ccc(F)cc1)c1cc(C2CCCCN2C(=O)C2CCCCC2)on1 (centres undefined) | -11.2% |  |
| O=C(Nc1ccc2c(c1)CCC2)c1cccc(S(=O)(=O)N2CCN(c3ccc(F)cc3)CC2)c1 | -0.473% |  |
| CCN1CCN(c2ccc([N+](=O)[O-])cc2C(=O)c2ccc(Cl)cc2)CC1 |  | 23.1 µM (active) |

| Compound | activity, negative = toxicity | Potency |
| --- | --- | --- |
| Nc1nonc1-n1nnc(C(=O)N/N=C\c2ccncc2)c1CN1CCCCC1 | -3.01% |  |
| CCOC(=O)C1=CCC2C(=O)N(Cc3ccccc3)C(=O)C12 (centres undefined) | 16.5% |  |
| COc1ccc(C(O)c2nc(-c3ccc4c(c3)OCO4)cs2)cc1 (centres undefined) | -24.8% |  |
| O=C(COC(=O)/C=C/c1ccc(Cl)cc1)NC1CCS(=O)(=O)C1 (centres undefined) | -4.55% |  |
| COc1ccc(C(=O)C(OP(=O)(OC)OC)c2ccccc2OC)cc1 (centres undefined) | 7.41% |  |
| CC(C)C1CCN(C(=O)C2CCC(=O)N(C3CCCCCC3)C2)CC1 (centres undefined) | 4.14% |  |
| O=C1NC[C@H](CCCCN2CCN(CCc3ccccc3)C(=O)C2=O)N(CC2CCCCC2)C1=O | 19.7% |  |
| Cc1cc(NC(=O)c2ccc(F)cc2)ccc1NC(=O)c1ccco1 | -14.9% |  |
| COc1ccccc1OCCOc1ccc(/C=N/n2cnnc2)cc1 |  | 20.6 µM (active) |
| CCN(CC)CCCSc1nc2ccccc2s1 | 11.7% |  |
| COc1ccc(NC(=O)CCNC(=O)Cn2cnc3sc4c(c3c2=O)CCCC4)cc1OC | 1.16% |  |
| O=C1CCC(C(=O)OCC(=O)Nc2ccc(OC(F)F)cc2)=NN1 | 2.51% |  |
| CCCNC(=O)C[C@@H]1CC[C@@H]2[C@H](COC[C@H](O)CN2C(=O)c2cc(Cl)cc(Cl)c2)O1 | 16.4% |  |
| CS(=O)(=O)Nc1cccc(-c2cn3ccccc3n2)c1 | 2.25% |  |
| COc1ccc(C(=O)NCC[N+](C)(C)C)cc1 | 4.15% |  |
| Cn1c(CNC(=O)c2ccco2)nnc1SCC(=O)N1CCN(c2ccccc2)CC1 | 3.17% |  |
| OC[C@@H]1CN(Cc2ccc3c(c2)OCO3)C[C@H](n2cnc3c(NCc4ccco4)ncnc32)O1 | 4.42% |  |
| CCCNC(=O)C1(C)CCN1C(=O)C1(c2ccccc2)CC1 (centres undefined) | 19.9% |  |
| Cc1cccc(C)c1-n1nnnc1C(CCc1ccccc1)N1CCN(C/C=C/c2ccccc2)CC1 (centres undefined) | 18.2% |  |
| O=C(CSc1nc(Nc2ccccc2)nc(N2CCOCC2)n1)Nc1cc(Cl)ccc1O |  | 18.4 µM (active) |
| O=C(NCCC1=CCCCC1)C1CCN(Cc2cnn(-c3ccccc3)c2-n2cccc2)CC1 |  | 25.9 µM (active) |
| Cc1cc(OCc2ccc(C(=O)Nc3ccc(C(=O)O)cc3)o2)ccc1Cl |  | 23.1 µM (active) |
| COc1ccc(C(=O)N/N=C2\CCS(=O)(=O)c3ccc(F)cc32)cc1OC |  | 20.6 µM (active) |
| Brc1ccc2c(c1)[C@H]1OCC[C@H]1[C@@H](c1cccs1)N2 |  | 9.2 µM (active) |

Source: PubChem BioAssay AID686971 (National Center for Advancing Translational Sciences (NCATS), 2013)
